# The supplement of paper PMC9794691
# Columns and labels:
# Assay in all cases: area under confluence curve of osimertinib + compound combination regimen (DTP regrowth); compare to osimertinib-only DTP control AUC of the same experiment (AUC (confluence x time, arbitrary))
# [1] = test system: H1975
# Outline: (§1)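 EGFR-mutant NSCLC lines were seeded at 20,000–30,000 cells/well in 48-well plates in RPMI 1640 with 10% FBS at 37 °C, 5% CO2. They got the EGFR inhibitor with a fixed-dose test compound upfront to the persister stage (10–21 days), then drug-free medium, or the inhibitor alone and then the test compound. Medium was refreshed every 3–4 days until inhibitor-only controls regrew to confluence. Area under the IncuCyte confluence–time curve came from Prism, median of triplicates where available.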
# [2] = test system: HCC2279
# Outline: as §1
# [3] = test system: HCC2935
# Outline: as §1
# [4] = test system: HCC4006
# Outline: as §1
# [5] = test system: HCC827
# Outline: as §1
# [6] = test system: II-18
# Outline: as §1
# [7] = test system: PC9
# Outline: as §1
smiles,measurement,setting,value
Cn1cnc2c(F)c(Nc3ccc(Br)cc3Cl)c(C(=O)NOCCO)cc21 [Selumetinib] + C=CC(=O)Nc1cc(Nc2nccc(-c3cn(C)c4ccccc34)n2)c(OC)cc1N(C)CCN(C)C [osimertinib],area under confluence curve,"[1]; test compound dose 300 nM, dosing schedule: sequential, osimertinib-only DTP control AUC in same experiment: 12533, DMSO control AUC in same experiment: 14522",2580
same,area under confluence curve,"[1]; test compound dose 300 nM, dosing schedule: upfront, osimertinib-only DTP control AUC in same experiment: 18969, DMSO control AUC in same experiment: 14522",10100
same,area under confluence curve,"[2]; test compound dose 300 nM, dosing schedule: sequential, osimertinib-only DTP control AUC in same experiment: 15997, DMSO control AUC in same experiment: 40085",8900
same,area under confluence curve,"[2]; test compound dose 300 nM, dosing schedule: upfront, osimertinib-only DTP control AUC in same experiment: 28057, DMSO control AUC in same experiment: 40085",9080
same,area under confluence curve,"[3]; test compound dose 300 nM, dosing schedule: sequential, osimertinib-only DTP control AUC in same experiment: 7139, DMSO control AUC in same experiment: 15413",12800
same,area under confluence curve,"[3]; test compound dose 300 nM, dosing schedule: upfront, osimertinib-only DTP control AUC in same experiment: 19044, DMSO control AUC in same experiment: 15413",9550
same,area under confluence curve,"[4]; test compound dose 300 nM, dosing schedule: sequential, osimertinib-only DTP control AUC in same experiment: 14882, DMSO control AUC in same experiment: 10921",9590
same,area under confluence curve,"[4]; test compound dose 300 nM, dosing schedule: upfront, osimertinib-only DTP control AUC in same experiment: 18913, DMSO control AUC in same experiment: 10921",11700
same,area under confluence curve,"[5]; test compound dose 300 nM, dosing schedule: sequential, osimertinib-only DTP control AUC in same experiment: 18675, DMSO control AUC in same experiment: 48895",11400
same,area under confluence curve,"[5]; test compound dose 300 nM, dosing schedule: upfront, osimertinib-only DTP control AUC in same experiment: 25542, DMSO control AUC in same experiment: 48895",11100
same,area under confluence curve,"[6]; test compound dose 300 nM, dosing schedule: sequential, osimertinib-only DTP control AUC in same experiment: 21014, DMSO control AUC in same experiment: 18482",16200
same,area under confluence curve,"[6]; test compound dose 300 nM, dosing schedule: upfront, osimertinib-only DTP control AUC in same experiment: 27084, DMSO control AUC in same experiment: 18482",14400
same,area under confluence curve,"[7]; test compound dose 300 nM, dosing schedule: sequential, osimertinib-only DTP control AUC in same experiment: 14554, DMSO control AUC in same experiment: 49189",10400
same,area under confluence curve,"[7]; test compound dose 300 nM, dosing schedule: upfront, osimertinib-only DTP control AUC in same experiment: 24473, DMSO control AUC in same experiment: 49189",11200
O=C(N[C@@H](C1CC1)C(F)(F)F)c1cc(-c2cnn3cc(-c4ccc(F)cc4)cnc23)cs1 + C=CC(=O)Nc1cc(Nc2nccc(-c3cn(C)c4ccccc34)n2)c(OC)cc1N(C)CCN(C)C [osimertinib],area under confluence curve,"[7]; test compound dose 1000 nM, dosing schedule: sequential, osimertinib-only DTP control AUC in same experiment: 10206, DMSO control AUC in same experiment: 18733",9160
same,area under confluence curve,"[7]; test compound dose 1000 nM, dosing schedule: upfront, osimertinib-only DTP control AUC in same experiment: 17072, DMSO control AUC in same experiment: 18733",16800
Cc1onc(C(=O)N2CCN(C(c3ccc(Cl)cc3)c3ccc(Cl)cc3)CC2)c1[N+](=O)[O-] + C=CC(=O)Nc1cc(Nc2nccc(-c3cn(C)c4ccccc34)n2)c(OC)cc1N(C)CCN(C)C [osimertinib],area under confluence curve,"[7]; test compound dose 1000 nM, dosing schedule: sequential, osimertinib-only DTP control AUC in same experiment: 8716, DMSO control AUC in same experiment: 45737",823
same,area under confluence curve,"[7]; test compound dose 1000 nM, dosing schedule: upfront, osimertinib-only DTP control AUC in same experiment: 11096, DMSO control AUC in same experiment: 45737",19300
C/C=C/Cn1cc(-c2cc(OC)c(C(=O)N3CCOCC3)cc2OC)c2cc(C)[nH]c2c1=O + C=CC(=O)Nc1cc(Nc2nccc(-c3cn(C)c4ccccc34)n2)c(OC)cc1N(C)CCN(C)C [osimertinib],area under confluence curve,"[7]; test compound dose 100 nM, dosing schedule: sequential, osimertinib-only DTP control AUC in same experiment: 12891, DMSO control AUC in same experiment: 44384",7150
same,area under confluence curve,"[7]; test compound dose 100 nM, dosing schedule: upfront, osimertinib-only DTP control AUC in same experiment: 16570, DMSO control AUC in same experiment: 44384",7750
Cc1nc(Nc2ncc(C(=O)Nc3c(C)cccc3Cl)s2)cc(N2CCN(CCO)CC2)n1 [Dasatinib] + C=CC(=O)Nc1cc(Nc2nccc(-c3cn(C)c4ccccc34)n2)c(OC)cc1N(C)CCN(C)C [osimertinib],area under confluence curve,"[1]; test compound dose 100 nM, dosing schedule: upfront, osimertinib-only DTP control AUC in same experiment: 18969, DMSO control AUC in same experiment: 14522",1440
same,area under confluence curve,"[2]; test compound dose 100 nM, dosing schedule: upfront, osimertinib-only DTP control AUC in same experiment: 43517, DMSO control AUC in same experiment: 29252",15300
same,area under confluence curve,"[3]; test compound dose 100 nM, dosing schedule: upfront, osimertinib-only DTP control AUC in same experiment: 10360, DMSO control AUC in same experiment: 13875",3810
same,area under confluence curve,"[4]; test compound dose 100 nM, dosing schedule: upfront, osimertinib-only DTP control AUC in same experiment: 21234, DMSO control AUC in same experiment: 16638",4610
same,area under confluence curve,"[5]; test compound dose 100 nM, dosing schedule: upfront, osimertinib-only DTP control AUC in same experiment: 39553, DMSO control AUC in same experiment: 30859",3890
same,area under confluence curve,"[6]; test compound dose 30 nM, dosing schedule: upfront, osimertinib-only DTP control AUC in same experiment: 13359, DMSO control AUC in same experiment: 11408",2420
CCn1nc(C2CCN(C(=O)CCO)CC2)nc1-c1cnc(N)c(-c2nnc(C(C)(C)C)o2)n1 + C=CC(=O)Nc1cc(Nc2nccc(-c3cn(C)c4ccccc34)n2)c(OC)cc1N(C)CCN(C)C [osimertinib],area under confluence curve,"[1]; test compound dose 1000 nM, dosing schedule: sequential, osimertinib-only DTP control AUC in same experiment: 15943, DMSO control AUC in same experiment: 20657",6780
same,area under confluence curve,"[1]; test compound dose 1000 nM, dosing schedule: upfront, osimertinib-only DTP control AUC in same experiment: 27804, DMSO control AUC in same experiment: 20657",13600
same,area under confluence curve,"[2]; test compound dose 1000 nM, dosing schedule: sequential, osimertinib-only DTP control AUC in same experiment: 11520, DMSO control AUC in same experiment: 9426",11600
same,area under confluence curve,"[2]; test compound dose 1000 nM, dosing schedule: upfront, osimertinib-only DTP control AUC in same experiment: 21942, DMSO control AUC in same experiment: 9426",16800
same,area under confluence curve,"[3]; test compound dose 1000 nM, dosing schedule: sequential, osimertinib-only DTP control AUC in same experiment: 6271, DMSO control AUC in same experiment: 13875",6130
same,area under confluence curve,"[3]; test compound dose 1000 nM, dosing schedule: upfront, osimertinib-only DTP control AUC in same experiment: 10360, DMSO control AUC in same experiment: 13875",4470
same,area under confluence curve,"[4]; test compound dose 1000 nM, dosing schedule: sequential, osimertinib-only DTP control AUC in same experiment: 19238, DMSO control AUC in same experiment: 16638",16700
same,area under confluence curve,"[4]; test compound dose 1000 nM, dosing schedule: upfront, osimertinib-only DTP control AUC in same experiment: 21234, DMSO control AUC in same experiment: 16638",5320
same,area under confluence curve,"[5]; test compound dose 1000 nM, dosing schedule: sequential, osimertinib-only DTP control AUC in same experiment: 8266, DMSO control AUC in same experiment: 27404",7050
same,area under confluence curve,"[5]; test compound dose 1000 nM, dosing schedule: upfront, osimertinib-only DTP control AUC in same experiment: 13929, DMSO control AUC in same experiment: 27404",11000
same,area under confluence curve,"[6]; test compound dose 1000 nM, dosing schedule: sequential, osimertinib-only DTP control AUC in same experiment: 21014, DMSO control AUC in same experiment: 18482",11100
same,area under confluence curve,"[6]; test compound dose 1000 nM, dosing schedule: upfront, osimertinib-only DTP control AUC in same experiment: 27084, DMSO control AUC in same experiment: 18482",4500
Cc1nc2nc(C)c(O[C@@H]3CCN(c4ccc(-c5ccc(CN6CCOCC6)nn5)cc4)C3)c(C)n2n1 + C=CC(=O)Nc1cc(Nc2nccc(-c3cn(C)c4ccccc34)n2)c(OC)cc1N(C)CCN(C)C [osimertinib],area under confluence curve,"[7]; test compound dose 1000 nM, dosing schedule: sequential, osimertinib-only DTP control AUC in same experiment: 10725, DMSO control AUC in same experiment: 30578",14600
same,area under confluence curve,"[7]; test compound dose 1000 nM, dosing schedule: upfront, osimertinib-only DTP control AUC in same experiment: 10245, DMSO control AUC in same experiment: 30578",12400
O=C([C@@H](Cc1cccc(C(F)(F)F)c1)NS(=O)(=O)c1cc(F)c2c(c1)CCNC2)N1CCCC1 + C=CC(=O)Nc1cc(Nc2nccc(-c3cn(C)c4ccccc34)n2)c(OC)cc1N(C)CCN(C)C [osimertinib],area under confluence curve,"[7]; test compound dose 1000 nM, dosing schedule: sequential, osimertinib-only DTP control AUC in same experiment: 10968, DMSO control AUC in same experiment: 21594",10000
same,area under confluence curve,"[7]; test compound dose 1000 nM, dosing schedule: upfront, osimertinib-only DTP control AUC in same experiment: 17834, DMSO control AUC in same experiment: 21594",13600
